Measured values from PubChem BioAssay (EPA / NIEHS).
“And” between values parts separate entries of the source, which are not always exact repeats. Equal values may be shown once. Results filed as inconclusive are left out. The source made the active and inactive calls. Rule for the calls: active = hit-call score of the fitted dose curve at least 0.9, where 1 is the maximum; inconclusive = response in the unintended direction; inactive = score below 0.9.

Each compound was assayed against human Adenosine A1 Receptor (AdoRA1), ADORA1 (gene 134) (UniProt P30542) (assay: NVS_GPCR_hAdoRA1: NovaScreen (NVS) G Protein-Coupled Receptor Assay for human Adenosine A1 Receptor (AdoRA1) (AID 2283254)).
Sequence of human Adenosine A1 Receptor (AdoRA1), ADORA1 (gene 134) (P30542 whole entry, looked up): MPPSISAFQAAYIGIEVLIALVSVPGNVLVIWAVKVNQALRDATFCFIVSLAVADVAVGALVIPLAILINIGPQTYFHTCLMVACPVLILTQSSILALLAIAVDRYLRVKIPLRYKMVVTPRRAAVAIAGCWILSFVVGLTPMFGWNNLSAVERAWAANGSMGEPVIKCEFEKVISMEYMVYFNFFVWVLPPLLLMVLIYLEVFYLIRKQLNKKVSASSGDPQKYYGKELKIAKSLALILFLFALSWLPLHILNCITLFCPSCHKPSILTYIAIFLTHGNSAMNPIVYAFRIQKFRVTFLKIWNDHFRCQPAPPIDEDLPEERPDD
Protocol: NVS_GPCR_hAdoRA1 is a biochemical, single-readout assay that uses extracted gene-proteins from Human cortical membranes in a tissue-based cell-free assay. Measurements were taken 1 hour after chemical dosing in a 96-well plate.NVS_GPCR_hAdoRA1 is one of one assay component(s) measured or calculated from the NVS_GPCR_hAdoRA1 assay. It is designed to make measurements of radioligand binding, a form of binding reporter, as detected with scintillation counting signals by Filter-based radiodetection technology.Data from the assay component NVS_GPCR_hAdoRA1 was analyzed into 1 assay endpoint. This assay endpoint, NVS_GPCR_hAdoRA1, was analyzed in the positive analysis fitting direction relative to DMSO as the negative control and baseline of activity. Using a type of binding reporter, loss-of-signal activity can be used to understand changes in the binding as they relate to the gene ADORA1. Furthermore, this assay endpoint can be referred to as a primary readout, because the performed assay has only produced 1 assay endpoint. To generalize the intended target to other relatable targets, this assay endpoint is annotated to the gpcr intended target family, where the subfamily is rhodopsin-like receptor.
Binding assays used specific radioligands (tritiated, iodinated) with non-radioactive competitive displacement ligands in agonist or antagonist protocols (as indicated) and various reference compounds and inhibitors to titrate specific binding to receptors and transporters. Most enzyme assays (CYPs, kinases, phosphatases, proteases, HDACs) used recombinant protein and specific substrates (fluorescence mostly, some colorimetric and radioactive) and inhibitors, followed by a biochemical separation of substrate and product. All assays for the biochemical HTS were initially run in duplicate at a single concentration (10 uM for CYP450 assays and 25 uM for all others). […] Each assay was run with positive and negative controls, and concurrent controls on every plate. The follow-up (secondary) screen tested active chemical-pairs in concentration series, as well as a few additional assays not tested in the primary screen, some selected negative inactives, and several cases re-run in the concentration series for confirmatory purposes.

Structure (SMILES) | AC50 | outcome
COc1ccc(C(c2ccc(OC)cc2)C(Cl)(Cl)Cl)cc1 | 6.77 µM (active) | 
COc1nc(NC(C)C)nc(NC(C)C)n1 | 8.99 µM (active) | 
OC(c1ccc(Cl)cc1)(c1cncnc1)c1ccccc1Cl (stereo unspecified) | 4.96 µM (active) | 
CCOC(=O)CC(SP(=S)(OC)OC)C(=O)OCC (stereo unspecified) | 4.74 µM (active) | 
CO/C=C(/C(=O)OC)c1ccccc1Oc1cc(Oc2ccccc2C#N)ncn1 | 6.85 µM (active) [middle of 4 runs] | 
CCCCC(CC)COC(=O)c1ccccc1C(=O)OCC(CC)CCCC (stereo unspecified) |  | inactive
CCCCNC(=O)OCC#CI | 9.47 µM (active) and 15.2 µM (active) | 
CCCCNC(=O)n1c(NC(=O)OC)nc2ccccc21 |  | inactive
COC(=O)N(OC)c1ccccc1COc1ccn(-c2ccc(Cl)cc2)n1 | 5.54 µM (active) | 
CCNc1nc(Cl)nc(NC(C)C)n1 | 5.9 µM (active) | 
CCCN(CCC)c1c([N+](=O)[O-])cc(S(N)(=O)=O)cc1[N+](=O)[O-] | 6.48 µM (active) | 
